Assay [1] is described as follows: AP1 Signaling Pathway (AID 357). Further: on the % scale 0 is the no-effect control and ±100 the full control effect. The conditions noted are these: ME-180 AP-1-bla reporter, EGF-induced, beta-lactamase ratio, 5 h; at 17.2 µM (top of the series) unless noted. Put shortly: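 Read-out was the 460nm/530nm emission ratio (excitation 405nm) after CCF4 loading for 2.5 hours at room temperature. Cells carried an AP-1-driven beta-lactamase reporter, were stimulated with EC50 EGF plus compound for 5 hours, and AC50 values came from titrations.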

The nature of assay [2]: NFAT Signaling Pathway (AID 444).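 Further: carbachol stimulus at about its EC50 of 1 µM final; on the % scale 0 is the no-effect control and ±100 the full control effect.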 The conditions noted are these: Jurkat NFAT-bla M1, carbachol, beta-lactamase ratio, 5 h; at 17.2 µM (top of the series) unless noted. Put shortly:
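Jurkat cells with NFAT-driven β-lactamase reporter and co-expressed M1 receptor, stimulated with carbachol (final 1 uM, ~EC50), compound titration, 5 h at 37 °C. CCF4 loaded 1 h at RT; 460/530 nm ratio gave %activity and AC50.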

Assay [3] in a line: Stat Signaling Pathway (AID 446).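 Further: ME-180 cervical cancer cells given 40 pM IL-6 alongside compound; SIE-controlled beta-lactamase reporter measured as 460/530 nm FRET emission ratio; on the % scale 0 is the no-effect control and ±100 the full control effect.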 The conditions noted are these: ME-180 SIE beta-lactamase reporter, IL-6 stimulated, 5 h; at 17.2 µM (top of the series) unless noted. In short, it runs like this:
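ME-180 cells carrying a SIE-driven beta-lactamase reporter are stimulated with 40 pM IL-6 for 5 h at 37C in the presence of compound. The 460/530 nm FRET substrate ratio is read after 2.5 h at RT. Data are normalised to 300 pM IL-6 and to 125 nM JAK inhibitor controls.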

The target of assay [4] is Glucocorticoid receptor (Homo sapiens) (UniProt P04150). Description: GR-GFP Redistribution (AID 450;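 active means compounds whose dose series gives a full or clear partial fitted curve of increased nuclear translocation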; further: potency means the concentration at half of the fitted maximal effect).
Chain of Glucocorticoid receptor (Homo sapiens) (P04150 whole entry, looked up, the tested form may be a part): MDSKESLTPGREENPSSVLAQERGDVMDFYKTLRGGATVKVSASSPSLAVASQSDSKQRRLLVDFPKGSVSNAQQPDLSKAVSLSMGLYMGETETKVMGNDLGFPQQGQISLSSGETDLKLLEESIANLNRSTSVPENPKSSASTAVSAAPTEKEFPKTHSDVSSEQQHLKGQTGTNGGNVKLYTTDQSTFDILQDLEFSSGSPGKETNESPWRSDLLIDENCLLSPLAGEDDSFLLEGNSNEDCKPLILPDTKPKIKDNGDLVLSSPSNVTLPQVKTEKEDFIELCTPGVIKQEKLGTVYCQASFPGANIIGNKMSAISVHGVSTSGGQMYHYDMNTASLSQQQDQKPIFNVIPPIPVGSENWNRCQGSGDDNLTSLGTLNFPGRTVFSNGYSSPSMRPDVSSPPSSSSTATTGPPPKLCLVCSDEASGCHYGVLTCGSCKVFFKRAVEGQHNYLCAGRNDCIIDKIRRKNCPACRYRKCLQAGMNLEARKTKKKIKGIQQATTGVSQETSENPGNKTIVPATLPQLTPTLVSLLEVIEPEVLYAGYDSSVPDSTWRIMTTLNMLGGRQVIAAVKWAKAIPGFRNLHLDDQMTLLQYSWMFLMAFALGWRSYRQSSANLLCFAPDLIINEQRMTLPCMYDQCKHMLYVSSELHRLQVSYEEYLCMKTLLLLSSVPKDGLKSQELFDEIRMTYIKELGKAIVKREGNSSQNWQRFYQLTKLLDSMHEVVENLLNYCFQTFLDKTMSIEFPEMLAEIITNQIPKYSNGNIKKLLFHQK
A short description of assay [5]: qHTS Assay for Identification of Small Molecule Agonists for Hypoxia Response Element Signaling Pathway (AID 914; active means well fitted activation curve with a large enough effect in the signal ratio, with a control signal flat, not every such curve was filed as active; the % refers to the signal ratio; further: potency means the concentration at half of the fitted maximal effect; on activation: % of control where 0% means no effect). The conditions noted are these: ME-180 (cervical carcinoma) HRE-bla reporter, beta-lactamase ratio, CoCl2, 17 h; activation: stronger effect = higher value. Put shortly: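 Read-out: CCF4 FRET ratio of 460nm to 530nm emission (excitation 405nm) after 2.5 hours at room temperature, taken from HRE-bla ME-180 cells that had been exposed to compound and EC50 CoCl2 for 17 hours.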
On the technique in general: Quantitative high-throughput screening tests each substance at several concentrations.

Assay [6] has as its target Glucocorticoid receptor (Homo sapiens) (UniProt P04150). Description: GR-EFC Redistribution (AID 451; calls by dose curve; further: potency means the concentration at half of the fitted maximal effect). The conditions noted are these: CHO-K1 GR-EFC translocation, beta-gal luminescence, 2 h. Put shortly:
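CHO-K1 cells expressing nuclear EA and GR-ED fragments of b-gal; compounds titrated up to 46 uM final, 2 h at 37 C. GR nuclear translocation read as complemented b-gal luminescence after 1 h RT detection.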

The target in assay [7] is Mitogen-activated protein kinase 10 (Mus musculus) (UniProt Q61831). Description: JNK3 AlphaScreen Assay (AID 530).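 Further: kinase came from lysate of stimulated human HepG2 cells; signal reports phosphorylation of biotinylated GST-cJun 1-79 at Ser73 with 10 µM ATP; on the % scale 0 is the no-effect control and ±100 the full control effect.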 In short, it runs like this: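 Pre-activated (IL-1β/TNFα) JNK3 in HepG2 lysates phosphorylates biotin-GST-cJun(1-79), 10 uM ATP; anti-phospho-cJun(Ser73) AlphaScreen read at room temperature, pH 7.6 Tris buffer. Compounds pre-incubated 15 min as titrations.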
(Alpha assays give light when donor and acceptor beads are brought close together.)

Assay [8] addresses 3',5'-cyclic-AMP phosphodiesterase 4B (Homo sapiens) (UniProt Q07343). Description: qHTS Assay for Inhibitors of PDE-IV (AID 607; active means well fitted activation curve with a large enough effect in the main read-out, with a control signal flat, not every such curve was filed as active; further: % of control where 0% means no effect). In short, it runs like this:
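HEK293 ACTOne cells with CNG channel (1000/well), endogenous PDE4; membrane potential dye, compounds up to 22.9 uM final. Fluorescence Ex 535/Em 590; RO 20-1724 (100 uM final) as reference.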

For assay [9], the target named is Cytochrome P450 2D6 (Homo sapiens) (UniProt P10635). Description: qHTS Assay for Inhibitors and Substrates of Cytochrome P450 2D6 (AID 891; active means well fitted curve in the direction sought with a large enough effect; an effect the other way counts as inactive or inconclusive; further: potency means the concentration at half of the fitted maximal effect; nearly all actives have a fitted effect of over 60% in size). In short, it runs like this:
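Human CYP2D6 (5 nM) with 30 uM Luciferin-ME EGE (at Km) in 100 mM KPO4, compound preincubated 10 min, then NADPH regeneration system for 60 min at room temperature. Luciferin read by luminescence; normalized to 1.43 uM quinidine.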

Assay [10] deals with Cytochrome P450 2C19 (Homo sapiens) (UniProt P33261). Description: qHTS Assay for Inhibitors and Substrates of Cytochrome P450 2C19 (AID 899; active means well fitted curve in the direction sought with a large enough effect; an effect the other way counts as inactive or inconclusive; further: potency means the concentration at half of the fitted maximal effect; nearly all actives have a fitted effect of over 60% in size). In short, it runs like this:
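Luminescent read-out of luciferin formed from Luciferin-H EGE (10uM, equal to KM). Enzyme 5nM in 50mM KPO4; compound added, 10 min at 37C, then NADPH regenerating system for 60 min at 37C. Full inhibition defined by 57uM ketoconazole.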

Assay [11] deals with Cytochrome P450 3A4 (Homo sapiens) (UniProt P08684). Description: qHTS Assay for Activators of Cytochrome P450 3A4 (AID 885; active means well fitted curve in the direction sought with a large enough effect; an effect the other way counts as inactive or inconclusive; further: nearly all actives have a fitted effect of over 65% in size). Put shortly:
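Human CYP3A4 (20 nM) with Luciferin-PPXE at 25 uM (its KM) in 200 mM KPO4; 10 min compound preincubation, then NADPH regeneration and 60 min reaction at RT. Luciferin read by luminescence; normalized to 57 uM ketoconazole full inhibition.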

The target in assay [12] is DNA dC->dU-editing enzyme APOBEC-3G (Homo sapiens) (UniProt Q9HC16). Description: qHTS for inhibitors of Vif-A3G interactions: Validation (AID 588379; active means well fitted curve in the direction sought with a large enough effect; an effect the other way counts as inactive or inconclusive; further: 0% is about no effect). Put shortly: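 HeLa cells stably expressing Vif and A3G-eYFP, 700 cells/well, incubated overnight at 37 deg C, then exposed to compound overnight at 37 deg C. Inhibition of Vif-mediated degradation read as increased yellow fluorescence (Ex 488/Em 500-530) by laser-scanning cytometry.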
Chain of DNA dC->dU-editing enzyme APOBEC-3G (Homo sapiens) (Q9HC16 whole entry, looked up): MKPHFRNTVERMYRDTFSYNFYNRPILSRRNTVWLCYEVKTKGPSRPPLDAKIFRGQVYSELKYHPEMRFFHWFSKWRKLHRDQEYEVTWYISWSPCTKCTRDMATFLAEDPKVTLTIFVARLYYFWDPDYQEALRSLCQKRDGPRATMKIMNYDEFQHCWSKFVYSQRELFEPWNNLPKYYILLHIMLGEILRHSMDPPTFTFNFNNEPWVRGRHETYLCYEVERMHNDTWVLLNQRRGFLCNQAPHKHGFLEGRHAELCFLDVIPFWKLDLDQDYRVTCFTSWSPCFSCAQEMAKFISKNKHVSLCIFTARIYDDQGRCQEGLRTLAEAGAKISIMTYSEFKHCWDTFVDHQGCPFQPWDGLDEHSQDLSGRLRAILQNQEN

Assay [13] addresses Guanine nucleotide-binding protein G(i) subunit alpha-1 (Homo sapiens) (UniProt P63096). Description: qHTS Assay for Inhibitors of RGS12 GoLoco Motif Activity (Green Fluorophore) (AID 879; active means well fitted curve in the direction sought with a large enough effect; an effect the other way counts as inactive or inconclusive;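 further: 0% = labeled peptide with Gαi1 and full inhibition = labeled peptide alone without protein; negative values mean loss of peptide binding seen as reduced polarization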). Put shortly: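 Fluorescence polarization assay: 50 nM Gαi1 with 10 nM FITC-labeled RGS12 GoLoco peptide in 10 mM Tris pH 7.5, 150 mM NaCl, 0.1 mM GDP, 0.05% NP40, 10 min at room temperature with compound.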

Assay [14] can be described thus: qHTS Assay for Identification of Small Molecule Agonists for Thrombopoietin (TPO) Signaling Pathway (AID 917; active means well fitted curve in the direction sought with a large enough effect; an effect the other way counts as inactive or inconclusive; further: on the % scale 0 is the no-effect control and ±100 the full control effect). In short, it runs like this:
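Reporter: GpIIb promoter–luciferase in murine Ba/F3 expressing human TPO receptor. Pre-starved of IL-3 overnight; compounds with 26 pM TPO, 24 hrs, 37 C/5% CO2; luminescence read.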

In assay [15] the target is Pyruvate kinase (Leishmania mexicana) (UniProt Q27686). Description: qHTS Validation Assay for Inhibitors of Leishmania Mexicana Pyruvate Kinase (AID 945; active means well fitted curve in the direction sought with a large enough effect; an effect the other way counts as inactive or inconclusive;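 further: 0% = DMSO only neutral control wells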). In short, it runs like this: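 Substrate mix (0.5 mM PEP, 0.1 mM ADP, 7 mM MgCl2, 50 mM KCl, pH 7.2 imidazole) received compound by pin tool, then 0.2 nM LmPYK E451W. After 1 h at room temperature, PKLight was added and luminescence measured.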
Chain of Pyruvate kinase (Leishmania mexicana) (Q27686 2-499 E452W): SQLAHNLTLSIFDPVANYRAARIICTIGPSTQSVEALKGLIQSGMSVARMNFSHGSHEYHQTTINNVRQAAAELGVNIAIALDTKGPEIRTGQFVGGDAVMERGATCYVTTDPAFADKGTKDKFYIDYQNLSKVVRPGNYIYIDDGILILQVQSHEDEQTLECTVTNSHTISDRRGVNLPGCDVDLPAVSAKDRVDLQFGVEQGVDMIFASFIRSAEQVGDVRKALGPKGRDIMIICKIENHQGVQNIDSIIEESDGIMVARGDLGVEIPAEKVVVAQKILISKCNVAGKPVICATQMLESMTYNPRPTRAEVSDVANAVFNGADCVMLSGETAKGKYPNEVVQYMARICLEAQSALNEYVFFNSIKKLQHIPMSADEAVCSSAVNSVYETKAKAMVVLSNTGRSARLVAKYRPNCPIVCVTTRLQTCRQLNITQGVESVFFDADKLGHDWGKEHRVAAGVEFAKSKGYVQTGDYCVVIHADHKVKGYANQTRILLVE

Assay [16] deals with Pyruvate kinase PKM (Homo sapiens) (UniProt P14618). Description: qHTS Assay for Activators of Human Muscle Pyruvate Kinase (AID 954; active means well fitted curve in the direction sought with a large enough effect, not every such curve was filed as active;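 further: 0% = uninhibited enzyme and -100% = no enzyme or full thiadiazolimine inhibition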). Put shortly: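 Purified human PKM2 (0.1 nM) with 0.5 mM PEP (Km) and 0.1 mM ADP in 50 mM imidazole pH 7.2, KCl, MgCl2, 1 h at room temperature; ATP formed read by coupled luciferase luminescence. Normalized to no-enzyme/110 uM thiadiazolimine inhibition; 0.3 nM enzyme column for activation.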

Assay [17] concerns the target Alpha-galactosidase A (Homo sapiens) (UniProt P06280). Description: Counterscreen for Glucocerebrosidase Inhibitors: qHTS Assay for Human alpha-Galactosidase at pH 4.5 (AID 992; active means well fitted curve in the direction sought with a large enough effect; an effect the other way counts as inactive or inconclusive; further: 0% is about no effect). In short, it runs like this:
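Human enzyme (2 nM) with 80 uM 4-methylumbelliferyl alpha-D-galactopyranoside in 50 mM citric acid, 0.005% Tween-20, pH 4.5, 20 min at room temperature. Compounds 0.7 nM–77 uM; fluorescence Ex 365/Em 440 after pH 10 stop; AC50 from Hill fits.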

The target of assay [18] is alpha-glucosidase (Oryza sativa, rice) (UniProt Q653V4). Description: Counterscreen for Glucocerebrosidase Inhibitors: qHTS Assay for Rice alpha-Glucosidase at pH 5.0 (AID 997; active means well fitted curve in the direction sought with a large enough effect; an effect the other way counts as inactive or inconclusive;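 further: 0% = full activity with enzyme and -100% = basal without enzyme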). Put shortly:
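Rice alpha-glucosidase (4 nM final) with 400 uM 4-methylumbelliferyl-alpha-D-glucopyranoside in citrate buffer pH 5.0, 20 min at room temperature, stopped at pH 10; fluorescence 365/440 nm, compounds 0.7 nM–77 uM, AC50 from Hill fits.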

Unmarked numbers belong to inactive results. Records with an inconclusive call do not appear. Active and inactive are the calls of the source. Unless noted, the call rests on the fitted dose curve; in most records, active means well fitted curve in either direction with a large enough effect (not every such curve was filed as active); inconclusive means small, poorly fitted or top-dose-only effect, or another doubt; inactive means flat fitted curve, though single readings scatter. A value given as a limit tells only on which side of the number the result lay.

We go through twelve molecules from PubChem BioAssay (NCATS).

Chain of 3',5'-cyclic-AMP phosphodiesterase 4B (Homo sapiens) (Q07343 whole entry, looked up): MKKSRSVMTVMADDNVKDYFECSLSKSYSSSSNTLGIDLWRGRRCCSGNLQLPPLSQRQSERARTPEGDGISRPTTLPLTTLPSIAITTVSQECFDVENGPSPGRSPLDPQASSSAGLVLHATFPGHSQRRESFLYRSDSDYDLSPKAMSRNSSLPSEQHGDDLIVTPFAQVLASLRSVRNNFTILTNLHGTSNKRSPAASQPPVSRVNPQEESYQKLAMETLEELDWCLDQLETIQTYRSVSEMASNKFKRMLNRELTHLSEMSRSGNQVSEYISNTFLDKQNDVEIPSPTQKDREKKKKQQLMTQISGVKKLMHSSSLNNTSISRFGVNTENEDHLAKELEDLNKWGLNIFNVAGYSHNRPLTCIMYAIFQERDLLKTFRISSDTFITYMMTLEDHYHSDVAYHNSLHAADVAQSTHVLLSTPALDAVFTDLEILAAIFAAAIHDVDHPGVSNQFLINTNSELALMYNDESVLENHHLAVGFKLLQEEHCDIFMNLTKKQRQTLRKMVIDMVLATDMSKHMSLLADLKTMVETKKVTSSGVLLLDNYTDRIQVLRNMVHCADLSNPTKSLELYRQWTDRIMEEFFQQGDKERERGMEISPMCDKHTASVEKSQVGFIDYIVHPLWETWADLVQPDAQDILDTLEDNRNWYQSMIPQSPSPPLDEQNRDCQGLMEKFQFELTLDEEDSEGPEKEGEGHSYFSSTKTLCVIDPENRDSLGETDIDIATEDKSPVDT
Chain of Guanine nucleotide-binding protein G(i) subunit alpha-1 (Homo sapiens) (P63096 whole entry, looked up): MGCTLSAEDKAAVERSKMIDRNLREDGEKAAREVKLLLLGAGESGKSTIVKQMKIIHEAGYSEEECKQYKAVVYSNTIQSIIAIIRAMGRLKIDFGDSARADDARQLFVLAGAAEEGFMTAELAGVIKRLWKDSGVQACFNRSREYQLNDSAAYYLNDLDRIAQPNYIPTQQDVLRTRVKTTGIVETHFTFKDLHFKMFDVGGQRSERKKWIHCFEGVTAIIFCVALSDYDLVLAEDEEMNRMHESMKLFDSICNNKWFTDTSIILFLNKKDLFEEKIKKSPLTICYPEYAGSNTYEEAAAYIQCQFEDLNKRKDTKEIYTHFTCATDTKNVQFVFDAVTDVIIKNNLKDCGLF
Chain of Alpha-galactosidase A (Homo sapiens) (P06280 whole entry, looked up): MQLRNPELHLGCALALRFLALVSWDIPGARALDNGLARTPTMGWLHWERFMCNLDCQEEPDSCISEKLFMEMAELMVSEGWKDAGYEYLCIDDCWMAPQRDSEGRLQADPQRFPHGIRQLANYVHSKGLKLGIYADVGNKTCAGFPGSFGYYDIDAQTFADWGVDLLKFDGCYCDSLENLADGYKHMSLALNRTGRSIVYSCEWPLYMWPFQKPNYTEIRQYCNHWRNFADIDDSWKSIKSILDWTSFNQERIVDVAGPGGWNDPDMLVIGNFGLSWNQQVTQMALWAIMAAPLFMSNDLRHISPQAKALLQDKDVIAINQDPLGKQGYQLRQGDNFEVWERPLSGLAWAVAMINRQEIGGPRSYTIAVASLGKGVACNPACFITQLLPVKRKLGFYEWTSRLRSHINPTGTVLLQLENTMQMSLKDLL
Chain of Cytochrome P450 3A4 (Homo sapiens) (P08684 whole entry, looked up): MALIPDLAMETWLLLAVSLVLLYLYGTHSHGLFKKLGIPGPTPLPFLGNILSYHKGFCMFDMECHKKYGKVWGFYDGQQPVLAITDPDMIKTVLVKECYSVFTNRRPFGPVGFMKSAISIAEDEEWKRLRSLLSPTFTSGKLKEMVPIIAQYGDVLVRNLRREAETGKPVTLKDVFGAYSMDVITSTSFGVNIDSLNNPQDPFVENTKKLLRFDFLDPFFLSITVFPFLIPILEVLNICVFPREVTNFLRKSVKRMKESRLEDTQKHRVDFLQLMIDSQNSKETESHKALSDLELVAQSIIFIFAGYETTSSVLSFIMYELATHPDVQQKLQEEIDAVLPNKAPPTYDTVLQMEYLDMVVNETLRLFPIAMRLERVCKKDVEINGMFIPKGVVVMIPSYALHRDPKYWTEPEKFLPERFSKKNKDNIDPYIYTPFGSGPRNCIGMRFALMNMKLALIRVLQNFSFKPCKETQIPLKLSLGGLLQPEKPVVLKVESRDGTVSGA
Chain of Cytochrome P450 2C19 (Homo sapiens) (P33261 whole entry, looked up): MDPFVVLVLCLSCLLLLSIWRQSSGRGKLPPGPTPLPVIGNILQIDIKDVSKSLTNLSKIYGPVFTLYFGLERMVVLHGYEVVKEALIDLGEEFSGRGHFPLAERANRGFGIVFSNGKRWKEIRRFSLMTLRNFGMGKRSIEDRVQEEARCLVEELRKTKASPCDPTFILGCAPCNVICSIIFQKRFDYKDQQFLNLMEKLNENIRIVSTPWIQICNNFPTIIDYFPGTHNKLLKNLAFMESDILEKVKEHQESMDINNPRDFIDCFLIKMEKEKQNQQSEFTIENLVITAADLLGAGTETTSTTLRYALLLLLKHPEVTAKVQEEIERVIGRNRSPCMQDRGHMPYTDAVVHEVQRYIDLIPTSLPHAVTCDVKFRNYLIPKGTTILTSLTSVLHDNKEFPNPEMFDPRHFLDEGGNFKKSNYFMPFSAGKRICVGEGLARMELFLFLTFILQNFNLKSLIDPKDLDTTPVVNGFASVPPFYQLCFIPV
Chain of Cytochrome P450 2D6 (Homo sapiens) (P10635 whole entry, looked up): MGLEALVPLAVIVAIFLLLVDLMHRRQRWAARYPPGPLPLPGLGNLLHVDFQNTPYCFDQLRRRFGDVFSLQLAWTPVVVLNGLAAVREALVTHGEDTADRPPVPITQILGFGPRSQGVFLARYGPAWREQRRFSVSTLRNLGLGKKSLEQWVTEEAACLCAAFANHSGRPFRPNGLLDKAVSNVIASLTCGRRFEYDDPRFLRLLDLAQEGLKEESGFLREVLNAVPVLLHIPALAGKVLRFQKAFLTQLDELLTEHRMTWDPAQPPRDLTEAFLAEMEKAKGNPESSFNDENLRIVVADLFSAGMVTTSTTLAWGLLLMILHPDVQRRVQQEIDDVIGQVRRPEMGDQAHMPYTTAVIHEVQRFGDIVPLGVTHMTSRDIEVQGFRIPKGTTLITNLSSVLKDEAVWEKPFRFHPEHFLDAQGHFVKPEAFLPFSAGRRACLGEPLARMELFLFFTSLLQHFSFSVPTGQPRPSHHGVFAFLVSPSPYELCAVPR

For the molecule `CCN(CC)CCNc1ncnc2c1[nH]c1ccc(OC)cc12`, the figures for the activity change, negative = inhibition in assay [1] and in assay [2] were 7.05% and -11.4%, respectively. In addition, the activity, negative = inhibition in assay [3] was 3.82%. Besides, the Potency in [4] is over 20.6 µM. Moreover, the activation in assay [5] is 2.09%.
On to `O=C(O)CCN(CCC(=O)O)c1nnc(SCc2ccccc2)s1`, for which the activity change, negative = inhibition in assay [1] is 8.29%; in assay [2] it was 12.2%. Besides, the activity, negative = inhibition in assay [3] is 11.2%. The Potency in [4] is over 20.6 µM. The activation in assay [5] is 24.5%.
Consider `CC(C)(C)c1cc(Br)c(O)c(CN(Cc2cc(C(C)(C)C)cc(Br)c2O)C2CCCCC2)c1`, for which the results for the activity change, negative = inhibition in [1], in assay [2] and in assay [7] were 10.4% [at 7.69 µM], 3.39% [at 7.69 µM] and 19.2% [at 11.4 µM], respectively. Moreover, in assay [3], the activity, negative = inhibition was -1.22% [at 7.69 µM]. In addition, the Potency in [4] is over 46 µM; in assay [6], over 9.22 µM; in assay [9], 0.199 µM (active); in assay [10], 0.631 µM (active). In assay [8], the Potency entry is “inactive”.
Take `CCOC(=O)C(C(=O)OCC)N(C#N)c1nc(SC)nc(N(C)C)n1`: the figures for the activity change, negative = inhibition in assay [1] and in [2] were -8.06% and -23.5%, respectively. In addition, the activity, negative = inhibition in [3] is -8.92%. Besides, in assay [4], the Potency was over 20.6 µM. For the same molecule, in assay [5], the activation is -11.1%.
The matching figures for `CC(C)C1Cc2c(C#N)c(N)n(C)c(=S)c2CO1` (stereo unspecified): -4.25%, -23.6%, 4.22%, over 20.6 µM and -0.94%.
Consider `Cc1nn(C)cc1C1C2=C(CC(C)(C)CC2=O)OC2=C1C(=O)CC(C)(C)C2`, for which the activity change, negative = inhibition was 3.4% in assay [1] and -23.9% in assay [2]. Besides, in assay [3], the activity, negative = inhibition is 4.21%. Besides, in assay [4], the Potency is over 20.6 µM. The activation in [5] was 1.79%.
In the case of `Cc1nnc(SCCC#N)n(CCC#N)c1=O`, the activity change, negative = inhibition is 25.1% in [1] and -2.84% in [2]. In addition, the activity, negative = inhibition in assay [3] is -5.67%. In addition, in assay [4], the Potency was over 20.6 µM. Also, the activation in assay [5] is 15.5%.
The matching figures for `O=C(O)CCCC(=O)Nc1ccn(-c2ccccc2)n1`: 1.68%, -4.19%, 0.897%, over 20.6 µM and 6.56%.
Take `COC1=CC(=O)CC(C)C12Oc1c(Cl)c(OC)cc(OC)c1C2=O` (stereo unspecified): the results for the activity change, negative = inhibition in [1] and in [2] were -16.1% and -12.3%, respectively. Besides, the activity, negative = inhibition in [3] is 4.38%. In [4], the Potency was over 20.6 µM. The Potency entry in [11] was “inactive”. Also, the result in [12] was inactive.
As to `CCOC(=O)c1c(N)sc2c1CCC1C(=O)N(C3CCCCC3)C(=O)C21` (stereo unspecified), the activity change, negative = inhibition in assay [1] was -12.9%; in assay [2] it was -2.94%. The activity, negative = inhibition in assay [3] is -6.61%. In assay [4], the Potency is over 20.6 µM. The activation in assay [5] is -6.89%.
For the molecule `COc1ccc(-n2c(=O)c(CCc3ccccc3)nc3cnc(N4CCNCC4)nc32)cc1`, the activity change, negative = inhibition in assay [1] is 4.61% [at 7.69 µM]; in [2] it was 7.43% [at 7.69 µM]. Besides, the activity, negative = inhibition in assay [3] is 0.474% [at 7.69 µM]. Also, the Potency in assay [4] is over 9.22 µM; in [6], over 46 µM; in assay [5], 3.16 µM (active). In addition, the Potency result in assay [7] and in assay [8] was “inactive” throughout.
In the case of `CN1C[C@@H](C(=O)N[C@]2(C)O[C@]3(O)[C@H]4CCCN4C(=O)[C@H](Cc4ccccc4)N3C2=O)C[C@H]2c3cccc4[nH]cc(c34)C[C@@H]21`, the activity change, negative = inhibition in [1] is -19.9% [at 38 µM]; in assay [2], -15.6% [at 38 µM]. Further, the activity, negative = inhibition in [3] is -18.4% [at 38 µM]. Further, the Potency in [4] and in assay [6] was over 46 µM in each case. In addition, the Potency result in assay [7], in assay [8], in assay [14] and in assay [15] was “inactive” each time. Besides, the outcome in assay [13], in assay [16], in [17] and in assay [18] was inactive.
